Measurements published in PubChem BioAssay AID1159580 (chemical genetic matrix, 2015).
In all, about 5,500 compounds went through this assay and about 2,000 (36%) were called active. Inconclusive results (about 18%) are left out. No stated cut-off is given here; in the data, active means normalized growth mostly below about 0.91 (no sharp cut-off); inconclusive means no clear call, values can overlap the other calls; inactive means mostly above about 0.92. The list shows a part of the results.

Test: chemical genetic growth profiling, strain panel (AID 1159580);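 further: tested at 20 µM; growth read once vehicle control cultures reached saturation at 30 °C; 1 = growth at the plate median or of vehicle wells; lower values mean less growth of the strain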
Conditions: S. cerevisiae deletion strains, growth OD

Measured: normalized growth

OC1CCCCC1N1CCC(c2ccccc2)CC1 (stereo not given)
inactive: locus YAL013W, strain DEP1, active compounds read low 0.998 | locus YAL021C, strain ccr4, active compounds read low 0.998 | locus YAL026C, strain drs2, active compounds read low 0.994 | locus YAL030W, strain snc1, active compounds read low 0.992 | locus YAL040C, strain CLN3, active compounds read low 0.998 | locus YBL061C, strain skt5, active compounds read low 0.994 | locus YBR009C, strain hhf1, active compounds read low 0.957 | locus YBR023C, strain chs3, active compounds read low 0.999 | locus YBR171W, strain sec66, active compounds read low 0.99 | locus YBR231C, strain swc5, active compounds read low 0.993 | locus YBR279W, strain paf1, active compounds read low 0.999 | locus YCL011C, strain gbp2, active compounds read low 0.996 | locus YCL016C, strain dcc1, active compounds read low 0.989 | locus YCL061C, strain MRC1 (second series), active compounds read low 1.01 | locus YCL061C, strain MRC1, active compounds read low 0.993 | locus YCL069W, strain vba3, active compounds read low 0.989 | locus YCR088W, strain abp1, active compounds read low 0.983 | locus YDL005C, strain med2, active compounds read low 0.992 | locus YDL040C, strain nat1, active compounds read low 0.993 | locus YDR001C, strain nth1, active compounds read low 0.984 | locus YDR069C, strain doa4, active compounds read low 0.998 | locus YDR137W, strain rgp1, active compounds read low 0.945 | locus YDR150W, strain NUM1, active compounds read low 1 | locus YDR159W, strain sac3, active compounds read low 0.997 | locus YDR195W, strain ref2 0.941 | locus YDR297W, strain sur2, active compounds read low 0.995 | locus YDR334W, strain swr1, active compounds read low 0.996 | locus YDR335W, strain msn5, active compounds read low 0.997 | locus YDR363W, strain ESC2, active compounds read low 1.01 | locus YDR392W, strain spt3, active compounds read low 0.902 | locus YEL003W, strain gim4, active compounds read low 0.994 | locus YEL037C, strain rad23, active compounds read low 0.99 | locus YEL061C, strain CIN8 (second series), active compounds read low 0.989 | locus YER002W, strain NOP16, active compounds read low 0.992 | locus YER015W, strain faa2, active compounds read low 0.992 | locus YER016W, strain bim1, active compounds read low 0.993 | locus YER111C, strain swi4, active compounds read low 0.978 | locus YER155C, strain BEM2 (second series), active compounds read low 0.96 | locus YFR010W, strain ubp6, active compounds read low 0.988 | locus YGL167C, strain pmr1, active compounds read low 0.986 | locus YGL173C, strain kem1, active compounds read low 0.994 | locus YGL227W, strain vid30, active compounds read low 0.988 | locus YGL240W, strain doc1, active compounds read low 1.01 | locus YGL253W, strain hxk2, active compounds read low 0.996 | locus YGR078C, strain PAC10, active compounds read low 1.01 | locus YGR229C, strain SMI1, active compounds read low 1.01 | locus YHR013C, strain ard1, active compounds read low 0.941 | locus YHR027C, strain rpn1, active compounds read low 0.988 | locus YHR030C, strain SLT2, active compounds read low 0.979 | locus YHR079C, strain IRE1, active compounds read low 0.983 | locus YHR142W, strain chs7, active compounds read low 1.01 | locus YJL092W, strain hpr5, active compounds read low 0.989 | locus YJL095W, strain BCK1 (second series), active compounds read low 0.993 | locus YJL095W, strain BCK1, active compounds read low 0.984 | locus YJL115W, strain asf1, active compounds read low 0.991 | locus YJL129C, strain trk1, active compounds read low 1.02 | locus YJL154C, strain vps35, active compounds read low 0.987 | locus YJL164C, strain tpk1, active compounds read low 1 | locus YJL166W, strain qcr8, active compounds read low 1 | locus YJL187C, strain SWE1, active compounds read low 0.996 | locus YJR066W, strain TOR1, active compounds read low 0.934 | locus YKL160W, strain elf1, active compounds read low 1.02 | locus YKR026C, strain gcn3, active compounds read low 0.975 | locus YKR091W, strain srl3, active compounds read low 0.983 | locus YLL001W, strain dnm1, active compounds read low 0.981 | locus YLL026W, active compounds read low 0.995 | locus YLL041C, strain sdh2, active compounds read low 0.99 | locus YLR027C, strain aat2, active compounds read low 0.992 | locus YLR113W, strain HOG1, active compounds read low 0.999 | locus YLR221C, strain rsa3, active compounds read low 1.01 | locus YLR258W, strain gsy2, active compounds read low 0.984 | locus YLR262C, strain YPT6 (second series), active compounds read low 0.945 | locus YLR320W, strain mms22, active compounds read low 0.998 | locus YLR342W, strain FKS1, active compounds read low 0.981 | locus YLR357W, strain rsc2, active compounds read low 0.979 | locus YLR370C, strain arc18, active compounds read low 0.992 | locus YLR384C, strain iki3, active compounds read low 0.983 | locus YML120C, strain ndi1, active compounds read low 1.02 | locus YMR058W, strain fet3, active compounds read low 0.999 | locus YMR125W, strain sto1, active compounds read low 0.988 | locus YMR129W, active compounds read low 0.985 | locus YMR205C, strain PFK2, active compounds read low 0.953 | locus YMR231W, strain pep5, active compounds read low 0.988 | locus YMR307W, strain GAS1, active compounds read low 0.991 | locus YNL071W, strain lat1, active compounds read low 0.999 | locus YNL128W, strain TEP1, active compounds read low 0.978 | locus YNL153C, strain GIM3, active compounds read low 0.997 | locus YNL175C, strain NOP13, active compounds read low 0.994 | locus YNL183C, strain NPR1, active compounds read low 0.937 | locus YNL197C, strain WHI3, active compounds read low 0.993 | locus YNL209W, strain ssb2, active compounds read low 0.993 | locus YNL224C, strain SQS1, active compounds read low 0.997 | locus YNL248C, strain rpa49, active compounds read low 1.02 | locus YNL322C, strain KRE1 (second series), active compounds read low 0.992 | locus YNR049C, strain mso1, active compounds read low 0.989 | locus YOR001W, strain rrp6, active compounds read low 1.01 | locus YOR070C, strain gyp1, active compounds read low 0.992 | locus YOR080W, strain dia2, active compounds read low 0.988 | locus YOR083W, strain WHI5 (second series), active compounds read low 1 | locus YOR083W, strain WHI5, active compounds read low 1.02 | locus YOR106W, strain vam3, active compounds read low 1.02 | locus YOR231W, strain MKK1, active compounds read low 0.986 | locus YOR265W, strain rbl2, active compounds read low 0.993 | locus YOR270C, strain vph1, active compounds read low 1 | locus YOR290C, strain snf2, active compounds read low 0.911 | locus YPL051W, strain arl3, active compounds read low 0.999 | locus YPL078C, strain atp4, active compounds read low 1.01 | locus YPL106C, strain sse1, active compounds read low 0.98 | locus YPL240C, strain hsp82, active compounds read low 1 | locus YPL256C, strain CLN2, active compounds read low 1
